Assay outcomes (PubChem BioAssay)
GPR32 ag: agonists of human resolvin D1 receptor DRV1 (GPR32); O75388; CHO-K1 GPR32 beta-arrestin PathHunter luminescence, 90 min; zero percent set by DMSO-only wells; activation, % at 76.9 µM; 48,000 tested, 2.5% active; AID 1346428;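 active = activation of at least 60% and not above a set upper limit, about 1 call in 100 departs from these limits; inconclusive = activation of 40% to 60%, or above that upper limit; inactive = activation under 40%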; note: 0% is about no effect
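GPR32 activation in stably transfected CHO-K1 cells, detected as beta-arrestin recruitment by enzyme-fragment complementation. Compound exposure: 90 min, 37 °C.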
HTT promoter inh: inhibitors of huntingtin promoter activity; HEK293 HTT promoter firefly luciferase reporter, 24 h; Potency, µM (series often up to 57.5 µM), without a hit: top-dose activity change, negative = inhibition, hits mostly inhibitors; 48,000 tested, 0.93% active; AID 1508623; note: potency is the fitted concentration of half-maximal effect; nearly all actives have a fitted effect of over 50% in size
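Luminescence was read after Dual-Glo reagent and a 10 min room-temperature incubation. Values were normalized to vehicle (0% activity) and zero RLU (-100% activity). Reporter HEK293 cells had been exposed to compounds (up to 57.5 uM final) for 24 h.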
GALK inh: GALK (human) enzyme inhibition; P51570; recombinant GALK, Kinase-Glo ATP luminescence, 1 h; Potency, µM (doses to about 57.5 µM), inactives show at the highest dose activity, negative = inhibition, most hits filed as inhibitors; 44,000 tested, under 10 active; AID 1347072;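 note: plate controls were full GALK reaction for no effect and reaction lacking GALK for full effect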
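Luminescent ATP-depletion readout (Kinase-Glo Plus, 10 min) after 1 h RT reaction of 5 nM GALK, 35 uM ATP, 100 uM galactose, pH 8.0 HEPES buffer. Decreased kinase activity scored as inhibition.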
B2AR arrestin ag: ADRB2 beta-arrestin recruitment. 44,000 tested, under 10 active. Potency, µM (top dose mostly 46.1 µM), usual class: activators. HTLA Tango cells, beta-arrestin recruitment, luciferase luminescence, 18 h;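 note: potency is the fitted concentration of half-maximal effect; 0% = DMSO and full agonism = EC100 isoproterenol or metaproterenol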
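Ligand-induced beta-arrestin recruitment to recombinant beta2-AR is measured via a tTA-driven luciferase reporter in Tango cells after 18 hr compound exposure at 37 degrees C. Concentrations span up to 46 microM.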
PTAP-TSG101 blk: inhibitors of HIV-1 PTAP binding to human TSG101, validation. Q99816. Fluorescence polarization, FITC-PTAP peptide/Tsg101, 20 min. Potency, µM (top dose mostly 115 µM), most hits filed as inhibitors. 44,000 tested, under 10 active; note: potency is the fitted concentration of half-maximal effect; 0% is about no effect
Target sequence (Q99816 whole entry, looked up): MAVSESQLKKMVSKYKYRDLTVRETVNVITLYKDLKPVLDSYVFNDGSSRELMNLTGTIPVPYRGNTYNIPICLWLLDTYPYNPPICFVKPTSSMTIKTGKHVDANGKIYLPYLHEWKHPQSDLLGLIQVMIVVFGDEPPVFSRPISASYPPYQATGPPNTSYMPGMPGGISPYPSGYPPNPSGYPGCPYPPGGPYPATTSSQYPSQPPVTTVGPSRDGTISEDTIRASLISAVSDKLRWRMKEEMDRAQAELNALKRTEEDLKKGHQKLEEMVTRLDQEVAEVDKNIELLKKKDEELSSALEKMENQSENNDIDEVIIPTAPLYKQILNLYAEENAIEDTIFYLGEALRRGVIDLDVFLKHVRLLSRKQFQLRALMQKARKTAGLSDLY
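Fluorescence polarization: Tsg101 binding domain (10 uM final) in 10 mM HEPES pH 7.5, 0.15 M NaCl, 0.01% Tween 20, 3 mM EDTA, 0.1 mM TCEP; compounds pinned; FITC-PTAP peptide 50 nM final; 20 min, r.t.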
HTT-AS promoter: activates huntingtin-antisense promoter activity; Potency, µM (top dose mostly 57.5 µM), for inactives: top-dose activity change, positive = activation, hits mostly activators; 48,000 tested, 0.24% active; HEK293 HTT-AS promoter firefly luciferase reporter, 24 h; response scale: percent change from vehicle, -100% = no light; note: potency is the fitted concentration of half-maximal effect; nearly all actives have a fitted effect of over 55% in size
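Firefly luciferase signal from promoter-reporter HEK293 cells was scaled between vehicle (0%) and zero RLU (-100%). Compounds were tested at final concentrations of up to 57.5 uM over 24 h at 37 degrees C. PTC124 at 50 uM final served as control inhibitor.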
The depositor's hits bear a star; [ ] = remark or other dose. Most compounds without a hit are left out; they make up all but 3.6% or so of the library. Unless noted, calls come from the whole dose curve; as a rule, active = well fitted curve in the direction sought with a large enough effect; inconclusive = small, poorly fitted or top-dose-only effect, or another doubt; inactive = no such curve, though single readings can be large; an effect the other way counts as inactive or inconclusive.

How did COc1ccc(NC(=O)C2CCCN(S(=O)(=O)c3ccc4c(c3)CCCC(=O)N4)C2)cc1OC (stereo not given) do in these assays?
GPR32 ag: 63*; HTT promoter inh: inconclusive; GALK inh: 3%; B2AR arrestin ag: inactive; PTAP-TSG101 blk: inactive; HTT-AS promoter: -34%

How did Cc1cc(N2CCN(C)CC2)nc2ccc(NC(=O)Nc3ccc(F)cc3)cc12 do in these assays?
GPR32 ag: 30; HTT promoter inh: 25%; GALK inh: 2%; B2AR arrestin ag: inactive; PTAP-TSG101 blk: inactive; HTT-AS promoter: 9%

How did O=C(C1CCCCC1)N1CC(=O)N2CCCc3ccccc3C2C1 (stereo not given) do in these assays?
GPR32 ag: -10; HTT promoter inh: -16%; HTT-AS promoter: -12%

How did CCN(CC)c1ccc(NC(=O)C2CCN(c3nnc(-n4cccc4)s3)CC2)c(C)c1 do in these assays?
GPR32 ag: 60*; HTT promoter inh: -34%; GALK inh: -7%; B2AR arrestin ag: inactive; PTAP-TSG101 blk: inactive; HTT-AS promoter: -19%

What do the screens show for `O=C(COc1ccc(Cl)cc1)NCCc1csc(-c2ccc(C(F)(F)F)cc2)n1`?
GPR32 ag: -19; HTT promoter inh: -23%; GALK inh: -5%; B2AR arrestin ag: inactive; PTAP-TSG101 blk: inactive; HTT-AS promoter: -30%

Results for C#Cc1cccc(Nc2ncnc3cc(OC)c(OCCCCCCC(=O)NO)cc23)c1 ?
HTT promoter inh: 55%[116 µM]; HTT-AS promoter: inconclusive

Results for c1ccc(N2CCN(c3ncnc4c3nc3n4CCCC3)CC2)cc1 ?
GPR32 ag: inconclusive; HTT promoter inh: 13µM*; GALK inh: 0%; B2AR arrestin ag: inactive; PTAP-TSG101 blk: inactive; HTT-AS promoter: -65%

What do the screens show for `Cc1cc(OCCCc2c(C(=O)O)n(Cc3cccnc3)c3c(-c4c(COc5ccc(N6CCN([S+](C)(=O)[O-])CC6)cc5)nn(C)c4C)cccc23)cc(C)c1Cl`?
HTT promoter inh: inconclusive; HTT-AS promoter: -29%

Results for COc1cc(OC)nc(O[C@H](C(=O)O)C(OC)(c2ccccc2)c2ccccc2)n1 ?
GPR32 ag: -51; HTT promoter inh: 3%; HTT-AS promoter: -2%

How did COc1ccc(OC)c(S(=O)(=O)N2CCC(n3c(C)nc4cccnc43)CC2)c1 do in these assays?
GPR32 ag: 65*; GALK inh: 1%; B2AR arrestin ag: inactive; PTAP-TSG101 blk: inactive

What do the screens show for `Cc1ccc(S(=O)(=O)N2CCC(c3ccncc3)CC2)c(C)c1`?
GPR32 ag: 9; HTT promoter inh: 16µM*; GALK inh: 1%; B2AR arrestin ag: inactive; PTAP-TSG101 blk: inactive; HTT-AS promoter: -84%

Results for CC(C)OP(=O)(CP(=O)(OC(C)C)OC(C)C)OC(C)C ?
GPR32 ag: -9; HTT promoter inh: -2%; HTT-AS promoter: -2%

Results for Cc1c[nH]c(C=C2C(=O)Nc3ccccc32)c1CCC(=O)O ?
HTT promoter inh: 4%; HTT-AS promoter: 6%

How did CN1N=C(N)c2cn([C@@H]3O[C@H](COP(=O)(O)O)[C@@H](O)[C@@H]3O)c3ncnc1c23 do in these assays?
HTT promoter inh: -15%; HTT-AS promoter: -16%

Results for CC1=C(C(=O)OC2CCCC2)C(c2c(Cl)cccc2Cl)CC(=O)N1 (stereo not given) ?
GPR32 ag: 82*; HTT promoter inh: inconclusive; GALK inh: -9%; B2AR arrestin ag: inactive; PTAP-TSG101 blk: inactive; HTT-AS promoter: -33%

Results for Nc1ccc(C(=O)N2CC3CC(CN(Cc4ccccc4)C3)C2)cc1 ?
GPR32 ag: -15; HTT promoter inh: 0%; HTT-AS promoter: 2%
